Inhibition data for 95 compounds are collected here from PubChem BioAssay AID1220 (Sanford-Burnham Center for Chemical Genomics, 2008).

Structures are written as SMILES. Out of some 190,000 compounds screened, about 1,300 (0.68%) were called active. The sample holds actives, similar compounds and a random draw of the others, so the mix is not that of the screen. Unmarked numbers belong to inactive results. No stated cut-off is given here; in the data, active means inhibition above about 50%; inactive means the rest.

The target in the experiment is Mannose-6-phosphate isomerase (Homo sapiens) (UniProt P34949). Put plainly: human PMI inhibitors, high substrate, primary screen, biochemical, fluorescence intensity, high mannose 6-phosphate (AID 1220). Conditions: recombinant PMI enzyme, coupled fluorescence intensity; at 20 µM; active compounds read high.
Sequence of Mannose-6-phosphate isomerase (Homo sapiens) (P34949 whole entry, looked up): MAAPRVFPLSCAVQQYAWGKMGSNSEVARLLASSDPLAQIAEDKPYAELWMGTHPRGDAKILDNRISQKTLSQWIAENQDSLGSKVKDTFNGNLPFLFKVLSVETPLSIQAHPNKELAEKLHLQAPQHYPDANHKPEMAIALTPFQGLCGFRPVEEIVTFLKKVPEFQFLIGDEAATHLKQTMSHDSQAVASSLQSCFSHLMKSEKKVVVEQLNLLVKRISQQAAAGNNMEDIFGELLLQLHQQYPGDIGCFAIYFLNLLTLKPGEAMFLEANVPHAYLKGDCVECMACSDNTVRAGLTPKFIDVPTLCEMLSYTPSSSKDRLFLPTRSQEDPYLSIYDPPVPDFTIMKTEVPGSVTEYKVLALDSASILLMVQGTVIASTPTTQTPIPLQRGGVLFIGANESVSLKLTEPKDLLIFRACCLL
In the case of `O=C(NC(=S)Nc1cccc2ncccc12)c1ccccc1`, the inhibition (commonly the change of the read-out against control, counted positive when it falls) was 30.3%.
`O=C(NC(c1ccc(Cl)cc1)c1cc(Cl)c2cccnc2c1O)c1cccnc1` (stereo not given): the inhibition is 2.3%.
`Cc1cccc(NC(=O)c2ccoc2C)n1`: the inhibition was 9.2%.
As to `[O-]/C(=C(\C(=S)Nc1cccc2ccccc12)[n+]1ccccc1)c1cccs1`, the inhibition was 65.7% (active).
Consider `CCOc1cc(C(N)=O)cc(Cl)c1OCC`, for which the inhibition was 1.7%.
For the compound `Cc1ccc(S(=O)(=O)Nc2ccc(O)c(Sc3ncn[nH]3)c2)cc1`, the inhibition was 27.6%.
Take `CC(C(=O)OCC(=O)Nc1ccc(S(=O)(=O)N2CCCCC2)cc1)N1C(=O)c2ccccc2C1=O` (stereo not given): the inhibition was 7.2%.
In the case of `Cc1sc2nc3c(C(=O)N4CCCC4)cc(C(=O)c4ccccc4O)cn3c(=O)c2c1C`, the inhibition was 7.7%.
For `COc1cc(CN2CCN(Cc3ccc([N+](=O)[O-])cc3)CC2)c([N+](=O)[O-])cc1OC`, the inhibition was 56.3% (active).
For `CCOc1cc(NC(=S)NCC2CCCO2)c(OCC)cc1NC(=O)c1cccc(C)c1` (stereo not given) the value was 17%; for `Cc1ccc(Nc2cc(C)nc3c(C)ccc([N+](=O)[O-])c23)cc1`, 10.2%.
In the case of `CC1=CC(C)(C)Nc2ccc(C)cc21`, the inhibition is 40.8%.
As to `O=[N+]([O-])c1ccc(Oc2cccc(F)c2)c2ccncc12`, the inhibition was -0.7%.
The result for `CN1CCS/C1=C\C=C1/SC(=S)N(CC(=O)O)C1=O` reads 19.8%; that for `CCOC(=O)N1CCN(c2cc(N(C)CCO)c([N+](=O)[O-])c3nonc23)CC1`, 55.5% (active); that for `CC1(C)Oc2ccc3ccc(=O)oc3c2/C(=C/Nc2ccc(O)cc2)C1=O`, 14.8%.
The result for `CCN(CC)C(=O)c1cn(CC)c(=O)c2cc(OC)c(OC)cc12` reads -0.2%; that for `Cc1[nH][nH]c(=O)c1C(c1ccc(-c2ccc(Cl)c(Cl)c2)o1)c1c(C)[nH][nH]c1=O`, -45.1%; that for `Oc1ccc(C=Nc2ccc(N3CCOCC3)cc2)c(O)c1`, 13.7%.
Take `CN1CCN(c2ccc(Cl)cc2NC(=O)CCN2C(=O)c3ccccc3C2=O)CC1`: the inhibition is -10.2%.
Consider `Cc1ccc2c(c1)nnn2C1CCN(S(=O)(=O)c2ccc(C(=O)O)cc2)CC1`, for which the inhibition was 3.6%.
Turning to `CC(=O)N1c2ccccc2C2(O)N=C(C)SC12` (stereo not given), the inhibition was 52.8% (active).
Consider `CCOc1ccccc1NS(=O)(=O)c1c(C)noc1C`, for which the inhibition is 54.2% (active).
Consider `Cc1nc2cc3nc(C(F)(F)F)[nH]c3cc2[nH]1`, for which the inhibition was 52.2% (active).
Regarding `O=c1c2cc(NC(=S)NCc3cccnc3)ccc2nc2n1CCCCC2`, the inhibition was 1.2%.
With `CCOC(=O)c1c(C)[nH]c2ccc(O)cc12`, the inhibition is 6%.
The result for `O=C(c1cccnc1)N1C2C=CC(C2)C1(C(F)(F)F)C(F)(F)F` (stereo not given) reads -7.8%; that for `O=C(NCc1cccs1)N[C@@H](Cc1ccccc1)C(=O)O`, -2.3%.
For `CCOC(=O)c1c(C)n(C)c2ccc(O)c(CN3CCN(C)CC3)c12` the value was 54.1% (active); for `Cc1ccc2c(c1)NC(C(C)(C)C)CO2` (stereo not given), -5.8%.
`CCN(CC)C(=O)CSc1nc(O)c(Cc2ccccc2)c(=O)n1-c1ccccc1`: the inhibition is -5.3%.
Regarding `CCCCn1c(NS(=O)(=O)c2ccc(C)cc2)c(S(=O)(=O)c2ccccc2)c2nc3ccccc3nc21`, the inhibition is 54.9% (active).
For `Cc1nn2c(c1-c1ccc(Cl)cc1)N=C(c1ccco1)CC2c1ccccc1` (stereo not given) the value was 0.1%.
`COc1cc(C2Nc3ccc4ncccc4c3C3=C2C(=O)CCC3)cc(OC)c1OC` (stereo not given): the inhibition is 52.8% (active).
As to `COc1ccc(OC/C(O)=C(\C#N)c2nc3ccccc3[nH]2)cc1`, the inhibition was 1.2%.
Take `CC(C)=CCCC1=CCC(/C=N/NC(N)=O)C(C)C1` (stereo not given): the inhibition is -36.5%.
As for `COc1ccc(-n2cnc3cc([N+](=O)[O-])ccc32)cc1`, the inhibition is 3.2%.
For `COc1ccc(CCC(=O)N2c3ccccc3CC2C)cc1` (stereo not given) the value was 14.3%; for `N#CC(C#N)=C1C=C2C=C(N3CCOCC3)CCC2CC1` (stereo not given), 55.3% (active); for `COc1cc([N+](=O)[O-])cc2sc(NC(=O)C(C)(C)C)nc12`, 17%.
As for `N#C/C(=C\c1ccc(-c2ccc(F)cc2)o1)C(=O)Nc1nc(-c2cccs2)cs1`, the inhibition was 30.8%.
For `CCOC(=O)Cc1csc(SCC(=O)NC2CCCC(C)C2C)n1` (stereo not given) the value was -3.7%.
For `O=[N+]([O-])c1ccc(/C=N/Nc2nc(N3CCOCC3)nc(N3CCOCC3)n2)cc1` the value was -1.5%; for `CC(=O)Nc1c(NC(=O)CC#N)[nH]c2c(c1=O)c(=O)n(C)c(=O)n2C`, 15.1%; for `COc1ccc(NC(=O)c2cc3c(=O)n4ccccc4nc3n2C)c(OC)c1`, 6.3%.
On to `COc1cc(CN2CCN(c3ccc(C)cc3)CC2)cc([N+](=O)[O-])c1O`, for which the inhibition is 10.7%.
With `C=CCSc1nnc(-c2ccc([N+](=O)[O-])cc2)o1`, the inhibition is -2.9%.
Consider `O=C(Oc1cccc2cccnc12)c1cccc(N2C(=O)C3C4CCC(C4)C3C2=O)c1` (stereo not given), for which the inhibition was 51.9% (active).
As for `CC(C)COc1ccc(S(=O)(=O)n2cc(F)c(=O)[nH]c2=O)cc1`, the inhibition is 50.5% (active).
For `Cc1ccc(OS(=O)Nc2cccc3nccnc23)cc1` (stereo not given) the value was 5.5%; for `N#CC1=C2SCN(c3ccccc3)CN2C(=O)CC1c1ccccc1Cl` (stereo not given), -41%; for `CCOc1ccccc1/C=N/NC(=O)c1cccc(S(=O)(=O)N(CC)CC)c1`, 5.1%.
As for `COC(=O)c1ccccc1N/C=C1\CCc2c(c(C)nn2-c2ccccn2)C1=O`, the inhibition is 73.6% (active).
The result for `COc1ccc(NC(=O)/C(N=Nc2cc(S(=O)(=O)Nc3ccc(OC)cc3)ccc2OC)=C(\C)O)cc1` reads -1%.
As for `Cc1[nH]c2ccccc2c1/C=N/n1cnnc1`, the inhibition was -4.2%.
For `COc1ccc(-c2cc(C(=O)Nc3cc(C)on3)no2)cc1`, the inhibition is -3.1%.
As for `COC(=O)c1c(N)n(-c2ccc(N3CCOCC3)cc2)c2nc3ccccc3nc12`, the inhibition is 20%.
For `Cc1ccc2cccc(NC3OC(=O)c4ccccc43)c2n1` (stereo not given), the inhibition is 59.9% (active).
For `Nc1cccnc1-n1nc(C(F)(F)F)cc1C(F)(F)F` the value was -0.6%.
In the case of `CCOc1ccc(S(=O)(=O)N2CCN(c3ccccc3F)CC2)c2cccnc12`, the inhibition was 27%.
The result for `CC(C)C(c1nnnn1Cc1ccc(F)cc1)N1CCN(C2CCCC2)CC1` (stereo not given) reads 3%; that for `O=c1[nH]ccc2c([N+](=O)[O-])cccc12`, 55.2% (active).
As to `CC1CCN(CCOCCOc2ccc(Cl)cc2Br)CC1`, the inhibition is -7.9%.
For `COc1cc(OC)c(OC)cc1CN1CCN(Cc2ccc(SC)cc2)CC1` the value was 10.2%.
Consider `CC(=Nc1ccccc1)C1=C(O)CSC1=O`, for which the inhibition is -2.7%.
Regarding `COC(=O)c1ccc(CSc2cc(C)c3cc(C)cc(C)c3n2)o1`, the inhibition is -4.5%.
Consider `COC(=O)c1ccc(C(=O)Nc2ccc(N)cc2N)cc1`, for which the inhibition was 50.3% (active).
On to `COc1ccc(N2C(=O)/C(=C\c3ccco3)N=C2SCC(=O)N(C(C)C)C(C)C)cc1Cl`, for which the inhibition was 2.5%.
In the case of `O=C(COC(=O)c1c2ccccc2cc2ccccc12)Nc1ncc(C(F)(F)F)cc1Cl`, the inhibition was 2.9%.
As to `Cc1ccc2cccc(OCC(=O)N3CC(C)CC(C)C3)c2n1` (stereo not given), the inhibition was 26.7%.
As to `CN(Cc1ccccc1)CC(O)COc1ccc(CNCCc2ccncc2)cc1` (stereo not given), the inhibition was -5.6%.
For `N#C/C(=C\c1ccc(N2CCOCC2)o1)c1nc2ccccc2[nH]1`, the inhibition was 45.8%.
With `CC(Oc1ccccc1F)C(=O)NNC(=O)c1cc2ccccc2o1` (stereo not given), the inhibition was 2.5%.
As for `CNc1nc(-c2c[nH]c3ccccc23)cs1`, the inhibition is -53.9%.
With `COc1cc(C2C(C#N)=C(C)NC3=C2C(=O)CC(C)(C)C3)ccc1OCCO` (stereo not given), the inhibition is 5.4%.
Consider `O=C(Cn1nnc(-c2ccccc2F)n1)Nc1cccc2ncccc12`, for which the inhibition is -0.5%.
For `CCc1cc[n+](-c2nc3ccccc3nc2C(=C=[N-])C#N)cc1`, the inhibition is 14.8%.
For the compound `COc1cc2nc3c4ccccc4n(CC#N)c3nc2cc1OC`, the inhibition was -0.4%.
For the compound `CCCn1c(/N=C/c2cc(OC)ccc2O)nc2ccccc21`, the inhibition was 13.5%.
For the compound `COc1ccc(/C=N\NC(=O)C2C(=O)NCC2c2ccccc2)cc1O` (stereo not given), the inhibition was 8.9%.
Regarding `Nc1nc2n(n1)C(=O)CC(c1ccccc1[N+](=O)[O-])N2` (stereo not given), the inhibition is 9.2%.
The result for `O=C(CCn1c(=O)sc2ccccc21)Nc1nccs1` reads 4.8%; that for `COC(=O)c1ccc(NC(=O)C(=O)c2cccn2C)cc1`, 52.2% (active).
Turning to `Cc1ccc(-n2c(=O)c3ccccc3n(CC(=O)NCc3ccco3)c2=O)cc1`, the inhibition was -5.8%.
Turning to `CC(=O)c1cccc(NC(=O)/C(=C\c2cccnc2)NC(=O)c2ccco2)c1`, the inhibition is -6.2%.
Turning to `Cc1ccc(NCN2C(=O)C3C4C=CC(C4)C3C2=O)cc1` (stereo not given), the inhibition is 16.9%.
`COC(=O)c1ccc2c(c1)N(C)C(=O)CS2`: the inhibition was 6.4%.
Regarding `O=C(O)c1ccccc1C(=O)Nc1ccccn1`, the inhibition is 7.2%.
For `Nc1ccc2ncccc2c1N` the value was 49.6%; for `O=C(CCNc1cc(Cl)cc(Cl)c1)c1cccs1`, 7.8%; for `CC1=C(C)/C(=N\OC(=O)/C=C/c2ccccc2)C=CC1=O`, 35.2%.
In the case of `O=C(NC1CC1)C1=C[C@H](C2CC2)C[C@H](OCCCCO)O1`, the inhibition was 0.3%.
As for `CN(C)N1C(N)=C(C#N)C(c2cccnc2)C2=C1CCCC2=O` (stereo not given), the inhibition was 57.9% (active).
In the case of `O=C(CSc1cccc2cccc(Cl)c12)NC1=NCCS1`, the inhibition is 51.9% (active).
For `O=C(O)C1=C[C@@H](c2ccc(C(F)(F)F)cc2)C[C@@H](OCc2ccc(CO)cc2)O1` the value was -0.6%.
